Screening results deposited in PubChem by National Center for Advancing Translational Sciences (NCATS).
Most compounds without a hit are left out; they make up all but 1.6% or so of the library.
p53ts 32C kill – qHTS Screen for Compounds that Selectively Target Cancer Cells with p53 Mutations: Cytotoxicity of p53ts Cells at the Permissive Temperature; H1299-p53A138V at 32C, ATP luminescence viability, 24 h; Potency, µM (doses to about 46.1 µM), for the others: at the top dose activity change, negative = cytotoxicity, actives largely listed as cytotoxic; hit rate 0.93% among 130,000;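 further: 0% = DMSO and -100% = full killing by reference compound; nearly all actives have a fitted effect of over 55% in size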
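H1299-p53 A138V cells (temperature-sensitive p53) exposed 24 h to up to 46 uM compound at 32C, where p53 is wild-type in conformation. Viability read as ATP luminescence and normalised to DMSO and 100 uM tamoxifen. AC50 fitted with the Hill equation.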
Peg3 imprint – qHTS Assay for Compounds that Induce Erasure of Genomic Imprints. mouse ES Peg3-LacZ reporter, beta-gal luminescence, 40 h. Potency, µM (highest dose often 60.7 µM), for the others: at the highest dose activity change, positive = activation, hits mostly activators. hit rate 0.02% among 110,000
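Readout: BetaGlo luminescence (5 min, room temp) for LacZ from the normally silent maternal Peg3 allele in female Peg3LacZ-Neo ES cells. Cells 300/well, 40 h, 37C, 5% CO2. Data normalized per plate to negative controls.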
IkB signaling – IkB Signaling | ABC-DLBCL IkBa-CBG/CBR dual luciferase ratio, 4 h; response scale: scaled: untreated 0%, proteasome inhibitor 100% | hit rate 0.04% among 110,000 | Potency, µM (series often up to 57.1 µM), without a hit: at the highest dose IkBa stabilization activation; active means well fitted curve in the direction sought with a large enough effect in the signal ratio, not every such curve was filed as active; inconclusive means small, poorly fitted or top-dose-only effect, or a change in a side signal; the % refers to the signal ratio;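 further: the direction sought is a rising ratio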
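Luminescence ratio of IκBα-fused green versus native red beetle luciferase in OCI-Ly3 cells, 4 h post-doxycycline with compound; red signal alone, scaled from basal (0%) to zero light (-100%), flagged nonspecific or cytotoxic effects.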
p53ts 39C tox – qHTS Screen for Compounds that Selectively Target Cancer Cells with p53 Mutations: Cytotoxicity of p53ts Cells at the Nonpermissive Temperature; H1299-p53A138V viability at 39C, ATP luminescence, 24 h; Potency, µM (doses to about 46.1 µM), inactives show at the top dose activity change, negative = cell killing, usual class: cytotoxic; hit rate 1.5% among 130,000; AID 902, 2007; further: on the % scale 0 is the no-effect control and ±100 the full control effect; nearly all actives have a fitted effect of over 55% in size
* = called active by the depositor; ? = inconclusive; . = no result shown; [ ] = remark or other dose. Unless noted, the call rests on the fitted dose curve; in most records, active means well fitted curve in the direction sought with a large enough effect; inconclusive means small, poorly fitted or top-dose-only effect, or another doubt; inactive means no such curve, though single readings can be large; an effect the other way counts as inactive or inconclusive. Potency means the concentration at half of the fitted maximal effect.

SMILES | p53ts 32C kill | Peg3 imprint | IkB signaling | p53ts 39C tox
Cc1occc1-c1nc(-c2ccncc2)no1 | -7% | -63% | 1% | -2%
CCCc1oc2ccc(NS(=O)(=O)c3ccc(OCC)cc3)cc2c1C(=O)OCC | ? | -17%[10.9 µM] | ? | 20µM*
CN(C)C1C(=O)C(C(N)=O)C(=O)C2(O)C(=O)C3C(=O)c4c(O)ccc(Cl)c4C(O)C3CC12 (configuration not stated) | . | -9% | . | .
CCCOc1ccc(C(=O)Nc2cccc(NC(=O)c3ccc(Cl)cc3Cl)c2)cc1 | ? | -13%[10.9 µM] | ? | 7.9µM*
C/C(CCN1CCCCc2nc(C)c(C)cc21)=N\O[C@@H](C)CN1CCCc2nc(C)c(C)cc21 | 2%[9.22 µM] | . | . | 3%[9.22 µM]
O=C(COc1ccccc1C(=O)c1cnn(-c2ccccc2)c1)Nc1ccccc1 | 11µM* | . | . | ?
COc1ccc(/C=C/C(=O)Nc2sc(C)c(C)c2C(=O)O)cc1 | 2.5µM* | -12%[10.9 µM] | 96% | 13%
CCOC(=O)c1ccc(NS(=O)(=O)c2ccc3[nH]c4c(c3c2)CCCCC4)cc1 | ? | -13%[10.9 µM] | ? | 16µM*
c1ccc(CN2COc3c(ccc4c5c(ccc34)CN(Cc3ccccc3)CO5)C2)cc1 | -4%[9.22 µM] | ? | 0%[11.4 µM] | -2%[9.22 µM]
CC1=C(C(=O)Nc2ccccc2C)C(c2ccccn2)n2nc(SCc3ccccc3F)nc2N1 (configuration not stated) | -14% | 2%[10.9 µM] | 2% | 6.3µM*
Cc1ccc(C)c(-c2ccc(C(=O)O)o2)c1 | . | -8%[97.3 µM] | . | .
COc1cc2c(cc1O)CC[C@@H]1[C@@H]2CC[C@@]2(C)[C@H](O)CC[C@H]12 | 9% | . | ? | ?
CCOc1cccc2cc(-c3nc4ccc(C(=O)O)cc4[nH]3)c(=O)oc12 | ? | -77%[10.9 µM] | ? | 16µM*
CCc1ccc(-n2nnc(-c3nsc(NC(=O)c4ccccc4Cl)n3)c2C)cc1 | -1% | -5%[10.9 µM] | ? | -26%
O=S(=O)(c1ccc(Oc2ccc(S(=O)(=O)N3CCOCC3)cc2)cc1)N1CCOCC1 | -8% | -10% | 0% | -1%
Cc1cc(C)cc(NC(=O)CSc2oc(-c3ccco3)nc2S(=O)(=O)c2ccc(Cl)cc2)c1 | 10µM* | -29%[10.9 µM] | ? | 6.3µM*
CCN(CC)CCNC(=O)Nc1ccc2c(c1)N(Cc1ccccc1)C(=O)c1ccccc1S2 | -6% | 10%[10.9 µM] | 0% | 20µM*
CN(C)c1ccc(-c2nc(-c3ccccn3)no2)cc1[N+](=O)[O-] | -19% | -8%[10.9 µM] | 0% | -12%
CC(C)[C@]1(Cl)CC[C@@H]2[C@]3(C)CCC[C@@](C)(C(=O)O)[C@H]3C[C@H](Cl)[C@@]2(Cl)[C@H]1Cl | 9%[9.22 µM] | ? | 1%[11.4 µM] | 12%[9.22 µM]
CC(C)C(=O)Nc1ccc(-c2nc3cccnc3o2)cc1 | 10µM* | -37% | 4% | 10µM*
CC1(C)Cc2c(sc(NC(=O)c3ccco3)c2C#N)CO1 | 10µM* | -59% | -3% | 13µM*
O=C(NCc1ccccc1)c1ccc2c(c1)N(Cc1cccc(Cl)c1)C(=O)c1ccccc1S2(=O)=O | -6% | -11%[10.9 µM] | -1% | 15%
CCOC(=O)c1sc2nc(C)cc(C)c2c1N | -12% | . | . | -17%
CCN1C(=O)c2ccccc2Sc2ccc(NC(=O)Nc3ccc(C(C)=O)cc3)cc21 | -5% | -13%[10.9 µM] | 0% | -1%
Brc1ccccc1-c1nc(-c2ccccc2)no1 | 13µM* | -68% | 8% | ?
SMILES | p53ts 32C kill | Peg3 imprint | IkB signaling | p53ts 39C tox
CCCCN(C)CCCNC(=O)C1CCN(c2nc3ccc(CC)cc3s2)CC1 | 13µM* | -9%[10.9 µM] | ? | ?
CC(/C=C/C=C(C)/C=C/C(=O)O)=C\C=C\C=C(C)\C=C\C=C(C)\C=C\C(=O)O | 5%[1.84 µM] | -39% | 14% | 8%
Nc1ncnc2c1nc(Sc1ccc(Cl)cc1)n2[C@@H]1O[C@H]2COP(=O)(O)O[C@@H]2[C@H]1O | 1% | . | -1% | -12%
COc1cc(C)cc2c(-c3c(O)cc(O)c4c3C[C@H](C)N[C@@H]4C)cc(-c3cc(-c4c(O)cc(O)c5c4C[C@H](C)N[C@@H]5C)c4cc(C)cc(OC)c4c3O)c(O)c12 | 7%[9.22 µM] | -13%[10.9 µM] | 1%[11.4 µM] | 12%[9.22 µM]
COc1cc(-c2cc(=O)c3ccccc3o2)ccc1O | -14% | -58% | -3%[11.4 µM] | -18%
Cc1ccc2nc(-c3ccc(S(=O)(=O)N4CCOCC4)cc3)cn2c1 | 8% | -4% | 1% | 20%
Cc1ccc(S(=O)(=O)Nc2cccc(-c3ccc(N4CCCCC4)nn3)c2)s1 | 13µM* | -11%[10.9 µM] | -1% | 1µM*
Cc1cc(C)c2c(N)c(C(=O)Nc3nccs3)sc2n1 | 0.79µM* | -47% | 10% | 1µM*
